Sampled rows, rich in hits. Any-hit rate of the full collection: about 4.1%.
LEDGF integ inh – blocks HIV-1 LEDGF/p75-dependent DNA integration; AID 743269; TR-FRET IN-LEDGF/p75 DNA integration, Eu/Cy5; inhibition, % at 3.7 µM; hit rate 0.64% among 370,000;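 active = inhibition above the screen-wide mean plus 3 SD, cut at about 13% in these data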;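 note: signal is the Cy5 over europium emission ratio at 671 and 618 nm; 0% = plate median of compound wells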
PRMT1 inh – inhibitors of human PRMT1; recombinant PRMT1, activity-based probe fluorescence polarization; Q99873; inhibition, % at 2.79 µM; hit rate 1.3% among 370,000;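 active = inhibition above about 21% made by adding two undisclosed values, limit read from the data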
UHRF1 MBD2 ctr – blocks human UHRF1 binding to methylated DNA; Q96T88; UHRF1 binding to methylated oligo, TR-FRET; hit rate 0.75% among 370,000; inhibition, % at 4.4 µM; in the data active = inhibition above about 21%;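 note: UHRF1 SRA domain binding a hemimethylated CpG hairpin DNA probe; 0% = median of test compound wells and 100% = reference inhibitor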
rCAG RNA binder – binds r(CAG) RNA repeats. r(CAG) RNA repeat, TO-PRO-1 dye displacement fluorescence. inhibition, % at 3 µM. hit rate 1.3% among 370,000. AID 651821;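 active = inhibition above the plate cutoff, the mean of all test compounds on that plate plus 3 SD, cut at about 35% in these data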;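 note: 0% = DMSO alone and 100% = 100 µM mitoxantrone as full dye displacement; higher means more dye released from RNA so lower well fluorescence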
MBD2 DNA inh – blocks human MBD2 binding to methylated DNA; Q9UBB5; TR-FRET, MBD2 binding to methylated oligonucleotide; inhibition, % at 4.4 µM; hit rate 0.31% among 370,000; AID 686964; in the data active = inhibition above about 13%
Target sequence (Q9UBB5 whole entry, looked up): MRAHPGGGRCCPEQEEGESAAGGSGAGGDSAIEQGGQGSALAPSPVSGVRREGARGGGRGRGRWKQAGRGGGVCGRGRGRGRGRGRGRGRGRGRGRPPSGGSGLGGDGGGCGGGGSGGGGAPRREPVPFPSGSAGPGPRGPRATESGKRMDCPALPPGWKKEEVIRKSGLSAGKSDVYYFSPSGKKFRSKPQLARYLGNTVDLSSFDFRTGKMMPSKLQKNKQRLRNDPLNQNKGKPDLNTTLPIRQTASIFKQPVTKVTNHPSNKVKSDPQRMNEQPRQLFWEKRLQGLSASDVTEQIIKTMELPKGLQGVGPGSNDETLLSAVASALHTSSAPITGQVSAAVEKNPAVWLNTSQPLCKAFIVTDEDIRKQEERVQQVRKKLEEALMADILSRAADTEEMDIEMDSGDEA
ABHD5 PLIN5 PPI – ABHD5-PLIN5 protein interaction inhibition. inhibition, % at 4 µM. Q00G26+Q8WTS1. Split G. princeps luciferase complementation, luminescence, 4 h. hit rate 0.78% among 360,000;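 active = inhibition above the mean inhibition across every tested compound plus 3 SD, cut at about 22% in these data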;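 note: 0% = DMSO only wells and the 100% control is not disclosed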
IN multimer up – counter-screen for LEDGF/p75 integration inhibitors: HIV-1 integrase multimerization activators | shares compounds with LEDGF integ inh | TR-FRET HIV-1 integrase multimerization, biochemical | activation, % at 7.7 µM | hit rate 17% among 2,000 | AID 1053131; in the data active = activation above about 8.9%
TRFRET interf – TR-FRET optical interference, LEDGF/p75 integration counter-screen; shares compounds with LEDGF integ inh; AID 1053135; 2,000 tested, under 10 active; TR-FRET optical interference counterscreen, HIV-1 IN multimerization; inhibition, % at 7.7 µM;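 active = inhibition above the mean over all tested compounds plus 3 SD, which no compound reached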;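 note: 0% = integrase with antibodies and DMSO and 100% = antibodies without integrase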
IN-LEDGF confirm – confirmation of HIV-1 LEDGF/p75-dependent integration inhibitors. inhibition, % at 3.7 µM. shares compounds with LEDGF integ inh. AID 1053136. TR-FRET LEDGF/p75-dependent HIV-1 integration, biochemical. hit rate 36% among 2,000; in the data active = inhibition above about 14%
* marks the source's active call; other numbers are inactive results.

`C=CCN1C=C2C(=O)C(C)(OC(=O)c3cnc4ccccc4n3)C(=O)C=C2C=C1/C=C/COC` (centres undefined) gave LEDGF integ inh 25.1*, PRMT1 inh 17.7, UHRF1 MBD2 ctr 5.0, rCAG RNA binder 14.4, MBD2 DNA inh -1.0, ABHD5 PLIN5 PPI 6.4, IN multimer up 2.1, TRFRET interf -10.3 and IN-LEDGF confirm 39.7*.
For CN(c1ccc(NC(=O)Cc2cn(C)c3ccccc23)cc1)c1ccccn1 the results were LEDGF integ inh -3.5, PRMT1 inh 10.1, UHRF1 MBD2 ctr 0.4, rCAG RNA binder 7.0 and MBD2 DNA inh 1.7.
For CC[C@]12c3[nH]c4cc(-c5ccco5)ccc4c3CCN1C(=O)[C@@H](CC(=O)NC/C=C(\C)CCC=C(C)C)C[C@@H]2C(=O)N1CCN(C(=O)c2ccco2)CC1 the results were ABHD5 PLIN5 PPI 11.7.
Screening O=C1c2cc(O)c(O)cc2S(=O)(=O)C1c1ccccc1 (centres undefined) returned LEDGF integ inh 22.6*, PRMT1 inh 23.8*, UHRF1 MBD2 ctr 27.4*, rCAG RNA binder 6.3, MBD2 DNA inh 2.0, ABHD5 PLIN5 PPI 4.5, IN multimer up 1.6, TRFRET interf -8.1 and IN-LEDGF confirm 7.6.
`O=C(OCC#CCSc1nnc(-c2cccc3ccccc23)o1)c1ccc(F)cc1F` gave LEDGF integ inh 1.7, PRMT1 inh -3.1, UHRF1 MBD2 ctr 1.1 and MBD2 DNA inh -6.4.
For Cc1sc2ncnc(SCC(=O)N3CCCC3=O)c2c1C the results were LEDGF integ inh 60.8*, PRMT1 inh -2.2, UHRF1 MBD2 ctr -1.8, rCAG RNA binder -1.5, MBD2 DNA inh -2.4, ABHD5 PLIN5 PPI -1.4, IN multimer up 1.4, TRFRET interf -7.0 and IN-LEDGF confirm -0.1.
For COc1cccc(NC(=O)CSc2nnc(-c3ccoc3C)n2-c2ccccc2)c1 the results were LEDGF integ inh 29.3*, PRMT1 inh -4.2, UHRF1 MBD2 ctr -2.9, rCAG RNA binder -3.7, MBD2 DNA inh -2.7, IN multimer up 1.6, TRFRET interf -5.6 and IN-LEDGF confirm -12.9.
`COc1ccc(-c2cnc(N)n2CC2CCCO2)cc1` (centres undefined) gave LEDGF integ inh 27.6*, PRMT1 inh 2.8, UHRF1 MBD2 ctr 1.9, rCAG RNA binder 8.8, MBD2 DNA inh 8.3, ABHD5 PLIN5 PPI 4.6, IN multimer up -0.5, TRFRET interf 2.4 and IN-LEDGF confirm -5.0.
`CC(=O)N1SC(N)=NC1c1ccccc1` (centres undefined) gave LEDGF integ inh 0.9, PRMT1 inh -1.3, UHRF1 MBD2 ctr -1.3, rCAG RNA binder 1.1, MBD2 DNA inh -2.5 and ABHD5 PLIN5 PPI -5.3.
O=C(C(=O)N1CCC(CNC(=O)C2COc3ccccc3O2)CC1)c1cccs1 (centres undefined) was read as LEDGF integ inh 20.8*, PRMT1 inh 3.0, UHRF1 MBD2 ctr -0.2, rCAG RNA binder 1.4, MBD2 DNA inh -0.7, IN multimer up 5.0, TRFRET interf -24.0 and IN-LEDGF confirm -0.7.
Cc1nnc(N2C(=O)C(O)=C(C(=O)c3ccco3)C2c2ccc(C(C)C)cc2)s1 (centres undefined) was read as LEDGF integ inh 0.3, PRMT1 inh 9.8, UHRF1 MBD2 ctr -4.2, rCAG RNA binder 20.9, MBD2 DNA inh -3.9 and ABHD5 PLIN5 PPI -1.5.
For COc1ccccc1NC(=O)CC(=O)c1cccc([N+](=O)[O-])c1 the results were LEDGF integ inh 2.2, PRMT1 inh 3.4, UHRF1 MBD2 ctr -2.4, rCAG RNA binder 12.0, MBD2 DNA inh -1.3 and ABHD5 PLIN5 PPI 16.2.
`CCOc1ccccc1OCC(=O)NNC(=O)Cn1cnc2c1c(=O)n(C)c(=O)n2C` gave LEDGF integ inh 14.5*, PRMT1 inh -6.2, UHRF1 MBD2 ctr -2.2, rCAG RNA binder -0.1, MBD2 DNA inh -0.8, ABHD5 PLIN5 PPI -8.5, IN multimer up -1.0, TRFRET interf 4.8 and IN-LEDGF confirm 2.8.
For CCCn1nc(NC(=O)C(C)(C)C)c2cc3cc(OC)ccc3nc21 the results were LEDGF integ inh -3.8, PRMT1 inh -0.3, UHRF1 MBD2 ctr -0.1, rCAG RNA binder 4.3, MBD2 DNA inh 4.6 and ABHD5 PLIN5 PPI 2.8.
For Cc1ccc(S(=O)(=O)NCC(=O)OC(C)C(=O)c2ccccc2)cc1 (centres undefined) the results were LEDGF integ inh 22.6*, PRMT1 inh -1.4, UHRF1 MBD2 ctr -3.9, rCAG RNA binder -3.0, MBD2 DNA inh -3.6, ABHD5 PLIN5 PPI -1.0, IN multimer up 0.3, TRFRET interf -1.4 and IN-LEDGF confirm -2.6.
CC(C)[C@@H](C)/C=C/[C@@H](C)[C@H]1CC[C@@H]2[C@]1(C)CCC1[C@]23C=C[C@]2(C[C@@H](O)CC[C@]12C)N(c1ccc(F)cn1)O3 (some centres undefined) was read as LEDGF integ inh -2.2, PRMT1 inh 9.0, UHRF1 MBD2 ctr -5.8, rCAG RNA binder 1.4 and MBD2 DNA inh -1.8.
Cc1ccc(S(=O)(=O)N(C)c2ccccc2C(=O)Nc2c(F)cccc2F)cc1 was read as LEDGF integ inh 36.3*, PRMT1 inh -6.9, UHRF1 MBD2 ctr 0.1, rCAG RNA binder -4.3, MBD2 DNA inh -2.3, ABHD5 PLIN5 PPI -0.1, IN multimer up 0.8, TRFRET interf -4.0 and IN-LEDGF confirm -6.6.
COc1ccccc1NC(=O)CSc1nc(O)cc(=O)n1C was read as LEDGF integ inh 3.3, PRMT1 inh 1.9, UHRF1 MBD2 ctr 3.5, rCAG RNA binder 19.1, MBD2 DNA inh 2.6 and ABHD5 PLIN5 PPI -0.2.
For Cc1cc(C(=O)COC(=O)Cc2n[nH]c(=O)c3ccccc23)c(C)n1-c1cccc(C(F)(F)F)c1 the results were LEDGF integ inh 30.4*, PRMT1 inh 0.5, UHRF1 MBD2 ctr 2.4, rCAG RNA binder 6.4, MBD2 DNA inh -4.1, ABHD5 PLIN5 PPI -0.1, IN multimer up -0.4, TRFRET interf 2.0 and IN-LEDGF confirm 11.2.
For CCOC(=O)C(CC(=O)Nc1nc(C(C)=O)c(C)s1)C(C)c1ccccc1 (centres undefined) the results were LEDGF integ inh 18.4*, PRMT1 inh 1.4, UHRF1 MBD2 ctr 0.9, rCAG RNA binder -6.1, MBD2 DNA inh 3.0, ABHD5 PLIN5 PPI 1.1, IN multimer up 1.0, TRFRET interf -3.5 and IN-LEDGF confirm -5.1.
